Reference: PMC7826789 (International Journal of Molecular Sciences, 2021)

Tests used:
Conditions in all cases: Compound Concentration (nM):1000
WEE1 = test system: WEE1
WEE2 = test system: WEE2
WNK1 = test system: WNK1
WNK2 = test system: WNK2
WNK3 = test system: WNK3
WNK4 = test system: WNK4
YANK1 = test system: T1, YANK1
T1 construct: gene STK32A

YANK2 = test system: T2, YANK2
T2 construct: gene STK32B

YANK3 = test system: T3, YANK3
T3 construct: gene STK32C

YES = test system: T4, YES
T4 construct: gene YES1
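Also: KINOMEscan scanMAX binding as percent activity remaining versus control; lower means stronger binding.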

Row | Structure (SMILES) | Percent Control (WEE1) [%] | Percent Control (WEE2) [%] | Percent Control (WNK1) [%] | Percent Control (WNK2) [%] | Percent Control (WNK3) [%] | Percent Control (WNK4) [%] | Percent Control (YANK1) [%] | Percent Control (YANK2) [%] | Percent Control (YANK3) [%] | Percent Control (YES) [%]
1 | C/C(Nc1ccc(S(N)(=O)=O)cc1)=C1/C(=O)Nc2ccccc21 [GW335962X] | 100 | 95 | 90 | 93 | 100 | 100 | 100 | 100 | 88 | 100
2 | CCc1ccc(Oc2nccc(-c3c(-c4ccc(F)cc4)ncn3C3CCNCC3)n2)cc1 [SB-242719] | 100 | 100 | 80 | 97 | 89 | 67 | 8.8 | 13 | 32 | 78
3 | NS(=O)(=O)c1ccc(Nc2ncc(-c3ccccc3)o2)cc1 [GW572399X] | 100 | 100 | 89 | 100 | 100 | 100 | 100 | 100 | 100 | 100
4 | CC1=C(C(=O)Nc2ccc3[nH]ncc3c2)C(c2ccc(Cl)c(Cl)c2)CC(=O)N1 (stereo not shown) [GSK299115A] | 84 | 73 | 95 | 100 | 69 | 82 | 93 | 82 | 99 | 81
5 | COc1cc(N2CCN(C(C)C)CC2)ccc1Nc1nc(Nc2ccc(F)cc2C(=O)NC[C@@H](O)CO)c2cc[nH]c2n1 [GSK1392956A] | 96 | 100 | 92 | 100 | 100 | 69 | 100 | 100 | 100 | 99
6 | COc1ccc2cc(-c3c(-c4ccncc4)nc(-c4ccc(S(C)(=O)=O)cc4C)n3C)ccc2c1 [SB-633825] | 86 | 53 | 97 | 78 | 92 | 72 | 41 | 26 | 70 | 46
7 | Cl.O=C(Nc1ccc(Oc2ccc3[nH]c(NC(=O)c4ccccc4)nc3c2)cc1)Nc1cc(C(F)(F)F)ccc1F [GW709042A] | 100 | 100 | 91 | 100 | 88 | 100 | 88 | 100 | 100 | 100
8 | COc1cc(/C=N/Nc2ncnc3[nH]ncc23)ccc1O [GW578748X] | 100 | 80 | 100 | 70 | 64 | 100 | 100 | 100 | 100 | 87
9 | Nc1ncnc2occ(-c3ccc(NC(=O)Nc4cc(C(F)(F)F)ccc4F)cc3)c12 [GW770249X] | 100 | 100 | 96 | 100 | 100 | 100 | 99 | 100 | 100 | 98
10 | COc1cc(C=NNc2ncnc3c2cnn3-c2ccccc2)ccc1O [GW513184X] | 96 | 100 | 97 | 100 | 100 | 100 | 89 | 100 | 100 | 74
11 | CC1=C(C(=O)Nc2ccc3[nH]ncc3c2)C(c2ccc3ccccc3c2)CC(=O)N1 (stereo not shown) [GSK270822A] | 93 | 62 | 92 | 85 | 86 | 76 | 83 | 88 | 96 | 68
12 | CN(C)CCNC(=O)Nc1ccc(N(C)c2ccnc(Nc3ccc(CS(C)(=O)=O)cc3)n2)cc1.Cl [GW830900A] | 94 | 88 | 92 | 64 | 99 | 100 | 68 | 100 | 100 | 77
13 | COc1cc(C)c(N(C)C(=O)CN(C)C)cc1Nc1nc(Nc2cccc(F)c2C(N)=O)c2cc[nH]c2n1 [GSK2219385] | 100 | 90 | 100 | 100 | 100 | 81 | 87 | 100 | 85 | 96
14 | COc1ccc2c(-c3ccnc(Nc4cccc(OC(F)(F)F)c4)n3)cnn2n1 [GW810372X] | 100 | 100 | 100 | 61 | 90 | 100 | 100 | 100 | 100 | 100
15 | CCn1c(-c2nonc2N)nc2c(C#CC(C)(C)O)nc(OCCNC)cc21.Cl [GSK949675] | 92 | 100 | 100 | 100 | 100 | 51 | 87 | 89 | 100 | 100
16 | CCS(=O)(=O)c1ccc(OC)c(Nc2ncc(-c3cccc(OC)c3)o2)c1 [GW580509X] | 100 | 100 | 99 | 100 | 100 | 100 | 100 | 100 | 100 | 74
17 | Cc1cc(O)cc(C)c1/C=C/c1cncc(C(N)=O)c1 [GW435821X] | 100 | 100 | 100 | 100 | 93 | 100 | 100 | 100 | 100 | 100
18 | O=C(Nc1n[nH]c2nc(-c3ccc(O)cc3)c(Br)cc12)C1CC1 [SB-725317] | 100 | 100 | 84 | 98 | 100 | 98 | 100 | 100 | 100 | 100
19 | NS(=O)(=O)c1ccc(N/N=C2\C(=O)Nc3ccc(-c4cnco4)cc32)cc1 [GW276655] | 88 | 72 | 87 | 100 | 56 | 100 | 56 | 100 | 63 | 69
20 | NS(=O)(=O)c1ccc(N/N=C2\C(=O)Nc3ccc(C(=O)NCCc4c[nH]cn4)cc32)cc1 [GW300660X] | 100 | 100 | 100 | 100 | 95 | 100 | 100 | 100 | 100 | 100

Row | Structure (SMILES) | Percent Control (WEE1) [%] | Percent Control (WEE2) [%] | Percent Control (WNK1) [%] | Percent Control (WNK2) [%] | Percent Control (WNK3) [%] | Percent Control (WNK4) [%] | Percent Control (YANK1) [%] | Percent Control (YANK2) [%] | Percent Control (YANK3) [%] | Percent Control (YES) [%]
21 | CC(C)COC(=O)c1ccc2c(c1)/C(=C/Nc1ccc(S(N)(=O)=O)cc1)C(=O)N2 [GW416981X] | 100 | 100 | 100 | 100 | 100 | 100 | 100 | 100 | 100 | 100
22 | COc1cc2ncn(-c3cc(O[C@H](C)c4ccccc4Cl)c(C(N)=O)s3)c2cc1OC [GSK237701A] | 100 | 76 | 2.9 | 6.1 | 0.8 | 11 | 91 | 100 | 92 | 87
23 | NS(=O)(=O)c1ccc(N/N=C2\C(=O)Nc3ccc(Cl)cc32)cc1 [GW280670X] | 100 | 100 | 99 | 100 | 100 | 100 | 100 | 100 | 100 | 100
24 | COc1ccc2[nH]c3c4[nH]c5ccc(OC)cc5c4c4c(c3c2c1)C(=O)NC4=O [GW296115X] | 53 | 87 | 91 | 66 | 92 | 88 | 69 | 97 | 84 | 73
25 | COc1ccccc1-c1cc(/C=C2\C(=O)Nc3ncc(Br)cc32)cc(Br)c1O [GW442130X] | 100 | 100 | 100 | 100 | 98 | 100 | 92 | 94 | 100 | 100
26 | C[C@@H](Oc1cc(-n2cnc3ccc(OC4CCN(C)CC4)cc32)sc1C(N)=O)c1ccccc1Cl [GSK579289A] | 40 | 87 | 32 | 7.1 | 26 | 2.7 | 77 | 100 | 100 | 87
27 | CN(C)c1cc2c(Nc3ccc4c(cnn4Cc4ccccc4)c3)ncnc2cn1 [GW282974X] | 83 | 72 | 100 | 100 | 100 | 91 | 100 | 100 | 100 | 67
28 | NS(=O)(=O)c1ccc(N/N=C2\C(=O)Nc3ccc(C(=O)NCc4ccncc4)cc32)cc1 [GW300657X] | 93 | 59 | 92 | 78 | 95 | 73 | 100 | 100 | 100 | 100
29 | CCS(=O)(=O)c1ccc(OC)c(Nc2ncc(-c3cccc(F)c3)o2)c1 [GW621970X] | 100 | 100 | 90 | 100 | 97 | 100 | 100 | 100 | 100 | 43
30 | COc1cccc(-n2ncc3c(N/N=C/c4ccncc4)ncnc32)c1 [GW784752X] | 100 | 89 | 98 | 100 | 100 | 100 | 100 | 88 | 100 | 87
31 | Cl.O=C(O[C@H]1CN[C@H](C#Cc2cc3ncnc(Nc4ccc5c(cnn5Cc5ccccc5)c4)c3s2)C1)N1CCOCC1 [GSK200398A] | 89 | 96 | 80 | 94 | 100 | 95 | 100 | 100 | 100 | 98
32 | COc1cc2ncnc(Nc3ccc4c(cnn4Cc4ccccc4)c3)c2cc1OC.Cl [GW282449A] | 100 | 100 | 94 | 100 | 100 | 100 | 100 | 100 | 100 | 67
33 | COC(=O)Nc1nc2ccc(Oc3ccc(NC(=O)Nc4cc(C(F)(F)F)ccc4F)cc3)cc2s1.Cl [GW693917A] | 87 | 100 | 76 | 100 | 100 | 67 | 100 | 100 | 94 | 51
34 | COc1ccc(COc2ccc(Cc3cnc(N)nc3N)cc2OC)cc1 [GW632580X] | 98 | 83 | 98 | 84 | 92 | 82 | 100 | 100 | 100 | 82
35 | Cl.O=C(Nc1ccc(Oc2ccc3[nH]c(NC(=O)c4ccco4)nc3c2)cc1)Nc1cc(C(F)(F)F)ccc1F [GW683134A] | 100 | 100 | 90 | 100 | 100 | 100 | 82 | 100 | 100 | 61
36 | O=C1Nc2ccc(C(=O)c3ccco3)cc2C1=Cc1cc(Cl)c(O)c(Cl)c1 [GW406108X] | 100 | 100 | 89 | 100 | 93 | 100 | 100 | 100 | 100 | 100
37 | CN1CCN(C(=O)c2ccc(NC(=O)Nc3ccc(N(C)c4ccnc(Nc5ccc(CS(C)(=O)=O)cc5)n4)cc3)cc2)CC1.Cl [GW830263A] | 100 | 99 | 94 | 67 | 93 | 100 | 68 | 100 | 100 | 96
38 | COc1cccc(-c2c[nH]c3c(N/N=C/c4ccncc4)ncnc23)c1 [GW814408X] | 100 | 98 | 96 | 75 | 99 | 100 | 90 | 100 | 100 | 61
39 | Cl.O=S1CCN(Cc2ccc(-c3ccc4ncnc(Nc5ccc(OCc6ccccc6)c(F)c5)c4c3)o2)CC1 [GW576924A] | 100 | 100 | 100 | 100 | 100 | 100 | 100 | 100 | 100 | 100
40 | Cl.c1ccc(Cc2nc3ccc(Nc4ncnc5ccccc45)cc3[nH]2)cc1 [GR269666A] | 100 | 100 | 100 | 100 | 100 | 100 | 100 | 100 | 100 | 100
